Screens as filed in PubChem.
Shiga toxin inh: Shiga toxin inhibition; 290,000 compounds, 9.2% hits; Vero cells, Shiga toxin protein synthesis inhibition reporter; inhibition, % at 38.7 µM; in the data active means inhibition mostly above about 28%, no sharp cut-off; inactive means mostly below about 43%
AmpC detergent: blocks E. coli AmpC beta-lactamase in detergent assay | P00811 | AmpC hydrolysis of nitrocefin, absorbance 480 nm, 0.01% Triton | Potency, µM (top dose mostly 114 µM), actives largely listed as inhibitors | 370,000 compounds, 0.041% hits | AID 485294; further: nearly all actives have a fitted effect of over 25% in size
Target sequence (P00811 whole entry, looked up): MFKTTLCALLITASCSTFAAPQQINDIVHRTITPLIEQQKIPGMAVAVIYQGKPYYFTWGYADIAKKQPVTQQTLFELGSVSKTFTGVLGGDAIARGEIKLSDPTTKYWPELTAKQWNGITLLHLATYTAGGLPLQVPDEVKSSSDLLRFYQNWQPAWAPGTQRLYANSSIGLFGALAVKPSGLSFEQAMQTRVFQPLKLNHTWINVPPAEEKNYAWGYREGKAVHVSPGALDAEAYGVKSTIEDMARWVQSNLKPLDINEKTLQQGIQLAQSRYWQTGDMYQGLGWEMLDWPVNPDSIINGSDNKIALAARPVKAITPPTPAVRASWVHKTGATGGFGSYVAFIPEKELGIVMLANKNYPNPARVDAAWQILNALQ
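AmpC (5.3 nM in the dispensed reagent) in 20 mM phosphate pH 7.0 with 0.01% (detergent screen) or 0.0001% Triton X-100 was preincubated with compounds for 15 min at room temperature. Nitrocefin was then added from an 800 uM solution, and hydrolysis was followed at 480 nm.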
CHX counter: affects cycloheximide protein synthesis inhibition readout, counter-screen | AID 2314 | cell reporter, cycloheximide protein synthesis inhibition counterscreen | 300,000 compounds, 12% hits | max response, %; in the data active means max response mostly above about 13%, no sharp cut-off; inactive means mostly below about 14%; further: read at 38.3 µM for the half of the compounds with a filed dose
AmpC inh no detg: AmpC beta-lactamase inhibition without detergent; Potency, µM (top dose mostly 57.1 µM), most hits filed as inhibitors; 330,000 compounds, 0.52% hits; AmpC nitrocefin hydrolysis, absorbance 480 nm, 0.0001% Triton; further: nearly all actives have a fitted effect of over 20% in size
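20 mM phosphate pH 7.0 + 0.01% (detergent screen) or 0.0001% Triton X-100; 5.3 nM AmpC reagent; cpd preinc 15 min RT; nitrocefin (800 uM stock) to start; A480 q20 s × 4 min; Activity was normalised to no-enzyme and no-compound control wells.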
NS1 function inh: influenza NS1 inhibition. AID 2326. 270,000 compounds, 0.4% hits. Potency, µM (series often up to 46.1 µM); calls by dose curve; further: actives are rising curves; nearly all actives have a fitted effect of over 50% in size
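Growth recovery, yeast-based: influenza A NS1 expressed in S. cerevisiae causes slow growth, and suppressors are detected by OD600. The parent strain without NS1 is used as positive control.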
Each line names hits and unclear results; the compound was inactive in the other large screens. Only a selection was taken, and hits are over-represented in it overall. Unless noted, the call rests on the fitted dose curve; in most records, active means well fitted curve in the direction sought with a large enough effect; inconclusive means small, poorly fitted or top-dose-only effect, or another doubt; inactive means no such curve, though single readings can be large; an effect the other way counts as inactive or inconclusive.

CC1=NN(c2nc(-c3ccc(Cl)cc3)cs2)C(=O)C1	CHX counter 15
O=C(c1ccc2ccccc2c1)N1CCOCC1	AmpC detergent inconclusive (no result: Shiga toxin inh, CHX counter, NS1 function inh)
Cc1ccc(CSCc2ccc(C(=O)NCCCN3CCOCC3)o2)cc1	CHX counter 16 (no result: NS1 function inh)
CC(=O)Nc1cccc(NC(=O)c2csc(C)c2)c1	none
COc1ccc(C2/C=C\CN(C(=O)c3ccccc3)C(C)C(=O)N2Cc2ccc(F)cc2)cc1 (configuration not stated)	none (no result: AmpC detergent, AmpC inh no detg, NS1 function inh)
COc1ccc(C(=O)NCC2(c3ccccc3)CCOCC2)cc1	CHX counter 35.7
CN1CCN(S(=O)(=O)c2ccc(NC(=O)c3ccc(F)cc3Cl)cc2)CC1	none
O=C1c2ccc([N+](=O)[O-])cc2NC(c2ccco2)N1/N=C/c1ccco1 (configuration not stated)	Shiga toxin inh 31, CHX counter 15
Cn1cc(C(c2ccccc2)c2ccc(Cl)s2)c2ccccc21 (configuration not stated)	none (no result: Shiga toxin inh, CHX counter, AmpC inh no detg, NS1 function inh)
O=C(N/N=C/c1ccco1)c1ccc(NC(=O)c2ccccc2Cl)cc1	none
CS(=O)(=O)N(CC(=O)N1CCC(C(N)=O)CC1)c1cc(C(F)(F)F)ccc1Cl	none
Cc1cc(Br)c2c(c1)C(O)(N1CCCCC1C)C(=O)N2 (configuration not stated)	none
CC(C)Sc1snnc1-c1ccccc1	none (no result: NS1 function inh)
Cc1ccc(C(=O)Nc2ccc(O)c(C(=O)O)c2)o1	none
COc1cccc(NC(=O)Nc2cc(Cl)ccc2C)c1	none (no result: NS1 function inh)
COc1cc(CC(=O)NCCc2ccc(OCc3ccccc3)cc2)c([N+](=O)[O-])cc1OC	CHX counter 48.9
Cc1cc(C)c(NC(=O)CC(=O)c2ccccc2)c(Cl)c1	Shiga toxin inh 65, CHX counter 22
CC(C)C[C@H](NC(=O)OC(C)(C)C)C(=O)N/N=C/C1=Cc2ccccc2OC1C (some centres not stated)	none
COCCNC(=O)c1ccc2c(c1)ncn2-c1ccc(F)c(F)c1	CHX counter 17.2
Nc1nc(SCc2ccc3c(c2)OCO3)n[nH]1	AmpC detergent inconclusive (no result: AmpC inh no detg)
O=C(O)c1cccc(NC(=S)N/N=C/c2ccccn2)c1	Shiga toxin inh 131, CHX counter 51 (no result: NS1 function inh)
N#Cc1c(SCC(N)=O)nsc1SCc1ccc(Cl)cc1	none
Cc1noc(C)c1C(=O)N1CCCc2ccccc21	none
COc1ccc(C(=O)N/N=C/c2cccnc2)cc1	Shiga toxin inh 54, CHX counter 29
COc1ccc(CC(=O)Nc2ccc(/C(C)=N\NC(=O)c3ccc(Br)o3)cc2)cc1	Shiga toxin inh 44, CHX counter 42
Cc1cc(NC(=O)CN2CCCCCCC2)no1	AmpC detergent inconclusive
COc1ccccc1CN(C)CC(=O)Nc1ccc(Cl)cc1C(F)(F)F	CHX counter 15
CS(=O)(=O)N1N=C(c2cccs2)CC1c1ccccc1F (configuration not stated)	none
Cc1ccc(C(=O)N(c2ccccc2)C2CC(C)N(C(=O)c3ccco3)c3ccccc32)cc1 (configuration not stated)	CHX counter 18
COCCn1c(C)cc(C(=O)CSc2nc3ccccc3s2)c1C	CHX counter 80
O=C(Cn1cc(C(F)(F)F)ccc1=O)NC1CCCC1	none (no result: Shiga toxin inh, CHX counter, NS1 function inh)
Cc1ccsc1C(=O)OCC(=O)Nc1sccc1C(N)=O	Shiga toxin inh 64.8, CHX counter 42.3
Nc1nc(SCn2nnc3ccccc3c2=O)n[nH]1	none
COc1ccc(C(=O)/C=C/Nc2ccc(S(=O)(=O)Nc3ncccn3)cc2)cc1	CHX counter 20
CNc1ccc(Br)cc(C(=O)/C=C/c2cccc(Cl)c2Cl)c1=O	none
N/C(=N\OC(=O)c1ccco1)c1ccc(Cl)cc1	Shiga toxin inh 84, CHX counter 62
CCCC(=O)OCc1cnc(C)c2oc(=O)c(C(=O)Nc3ccc(F)cc3C)cc12	none (no result: Shiga toxin inh, CHX counter, AmpC inh no detg, NS1 function inh)
O=C(COC(=O)c1ccccc1Nc1ccc(SC(F)F)cc1)NC1CC1	Shiga toxin inh 75, AmpC detergent inconclusive, CHX counter 73
Cn1c2ccccc2c2cc(/C=N/NC(=O)c3cc(O)cc(O)c3)ccc21	AmpC inh no detg 16µM
CCCCN1CC(=O)N2[C@H](c3ccc(OC)cc3)[C@@H]3C(=O)N(CC)C(=O)[C@@H]3[C@]2(Cc2ccccc2)C1=O	none
CCCc1ccc(-c2ccc(-c3noc(-c4ccncc4)n3)cc2)nc1	none
CCCCNC(=O)c1nnn(-c2ccccc2)c1N	Shiga toxin inh 49, CHX counter 27
CCCCCOC(=O)c1ccc(OC(=O)c2sc3ncn(Cc4cccc(F)c4)c(=O)c3c2C)cc1	none (no result: Shiga toxin inh, CHX counter, AmpC inh no detg, NS1 function inh)
O=c1c(=NNc2ccccc2Cl)c(=O)c2ccccc12	Shiga toxin inh 83, CHX counter 41
Cc1ccc(C(=O)NNC(=O)c2cc3ccccc3cc2O)cc1	AmpC inh no detg 28µM
CN1CCN(S(=O)(=O)c2ccc(CNC(=O)c3ccccc3)s2)CC1	none
COc1ccc(/C(C)=N/NC(=O)c2ccc(N(C)C)cc2)cc1	none
C/C(=N\NC(=O)COc1ccccc1F)c1cc2ccccc2o1	Shiga toxin inh 126, CHX counter 48
COc1ccc2oc(C(=O)NCCN3CCOCC3)c(C)c2c1OC	Shiga toxin inh 63, CHX counter 61
O=C(O)c1ccc2c(c1)C(=O)N(c1cccc(-c3nc4ccccc4s3)c1)C2=O	Shiga toxin inh 61, CHX counter 49
Cc1nc2cc(NC(=O)NCCCO)ccc2o1	none
O=c1c2sc3ccccc3c2n(Cc2cccc(C(F)(F)F)c2)c(=O)n1Cc1ccco1	none (no result: Shiga toxin inh, CHX counter, AmpC inh no detg, NS1 function inh)
C/C(=N\NC(=O)c1cc(C)oc1C)c1ccc(C)c([N+](=O)[O-])c1	none (no result: Shiga toxin inh, CHX counter, NS1 function inh)
O=C(O)c1cccc2c(/C=N/Nc3ccccn3)c[nH]c12	Shiga toxin inh 70, CHX counter 39
C[C@@](O)(/C=C/[C@H]1CC=CC(=O)O1)[C@@H](C[C@@H](O)\C=C/C=C\C=C\CO)OP(=O)(O)O	none (no result: AmpC detergent, AmpC inh no detg, NS1 function inh)
Cn1nnnc1SCCCNCc1cc(Cl)ccc1OCc1ccccc1F	none (no result: Shiga toxin inh, CHX counter, AmpC inh no detg, NS1 function inh)
Cc1ccc(SCC(=O)N2CCc3ccccc32)cc1	Shiga toxin inh 52.6, CHX counter 45.9
c1coc(-c2nnc(NC3=NCCC3)o2)c1	Shiga toxin inh 65.7, CHX counter 29.4
O=C(CSc1ccc2nnc(-c3ccc(Cl)cc3)n2n1)N1CCc2ccccc21	AmpC inh no detg 6.31µM
O=C(N/N=C/c1ccc(O)cc1)c1cccc(N/N=C/c2ccc(O)cc2)c1	Shiga toxin inh 60.4, CHX counter 36.7
CCOc1ccc(C2C(C(=O)c3ccco3)=C(O)C(=O)N2CCN2CCOCC2)cc1 (configuration not stated)	Shiga toxin inh 54, CHX counter 26
COc1ccc(-c2nn3c(=O)cc(CN4CCN(C(=O)Nc5cc(C)ccc5C)CC4)nc3s2)cc1	none (no result: Shiga toxin inh, CHX counter, AmpC inh no detg, NS1 function inh)
c1ccc(CCCNc2ncccn2)cc1	Shiga toxin inh active, CHX counter 32
COc1ccc(SCC(CC(C)C)N2CCN(CCc3ccccc3)CCC2=O)cc1 (configuration not stated)	Shiga toxin inh 57, CHX counter 56 (no result: AmpC detergent, AmpC inh no detg, NS1 function inh)
CCN(CC)c1ccc(-c2sc(Nc3ccccc3)n[n+]2-c2ccc(F)cc2)cc1	Shiga toxin inh 25.9, CHX counter 18.2
O=C(CNS(=O)(=O)c1ccc2ccccc2c1)OCC(=O)c1ccc(Br)s1	none
C/C(=N\NC(=O)c1ccccc1C)c1cccnc1	Shiga toxin inh 105.6, CHX counter 30.8
